# Reference: PubChem BioAssay AID758 (NMMLSC, 2007)
# The whole screen tested about 190,000 compounds, of which about 110 (0.058%) were called active. Inconclusive results (about 2%) are left out. This excerpt belongs to a sample that is enriched for actives. Values without a mark were called inactive.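 Rule for the calls: active = fluorescent GTP binding to Rab7 beads changed by at least 20 points from the 100% baseline, either direction, mostly lower; inconclusive = compound itself probably fluorescent, or too few beads counted; inactive = the rest.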
# Tested on: Rab7 GTPase wild type (dog), Bodipy-FL-GTP binding
# Test: modulators of GTP binding to Rab7, primary screen, biochemical, wildtype, multiplex bead flow cytometry (AID 758);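 note: median green fluorescence of bound Bodipy-FL-GTP per Rab7 bead population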
# Details: GST-Rab7 beads, fluorescent GTP binding, at 10 µM, actives lie on both sides, untreated = 100%, excess cold GTP = 0%
row,SMILES,GTP binding activity (percent of control)
1,CC(=O)NCC(=O)N1CCCC(C(=O)c2ccc3c4c(cccc24)CC3)C1 (configuration not stated),98%
2,CCOc1cnc(-c2c(-c3ccccc3Cl)noc2C)o1,96%
3,CCN(CCn1cccn1)Cc1cn[nH]c1-c1ccc(OC)cc1F,97%
4,C/C(CCc1ccccc1)=N\NC(=O)c1ccc(CN2CCOCC2)cc1,103%
5,Cc1ccc(CN2CCN(Cc3ccc(OCCO)cc3)CC2CCO)o1 (configuration not stated),104%
6,N#Cc1c(NC(=O)C2CC(Cl)=CCC2C(=O)O)sc2c1CCCCC2 (configuration not stated),94%
7,O=C(Nc1ccccc1F)c1ccccc1-c1ccc(C(F)(F)F)cc1,103%
8,Cc1ccc(OCCCC(=O)NC(C)c2ccccc2)c(C)c1 (configuration not stated),97%
9,OCCNCc1cccc(OCc2ccccc2Cl)c1,97%
10,COc1ccc2cc(CCl)c(Cl)nc2c1,91%
11,CC(C)CNC(=O)/C=C/C(=O)O,105%
12,NS(=O)(=O)c1ccc(NC(=S)Nc2ccc(Br)c(Cl)c2)cc1,103%
13,O=[N+]([O-])c1ccc2[nH]c3c(c2c1)CCCC3O (configuration not stated),103%
14,Cc1ccc(C2NC(C(=O)O)CS2)cc1 (configuration not stated),103%
15,COC(=O)c1ccc(CN2CCC(CO)(Cc3ccc(OC)cc3)CC2)cc1,103%
16,COC(=O)c1c(NC(C)=O)sc(C(=O)Nc2ccccc2OC)c1C,106%
17,COc1ccc(C(=O)NNc2cc(C)nc(NNC(=O)c3ccc(OC)cc3)n2)cc1,102%
18,CN1CCN(CCC(=O)N/N=C/C=C2\N(C)c3ccccc3C2(C)C)CC1,98%
19,CC(OC(=O)CCc1nc(=O)c2ccccc2n1C)C(=O)NCc1ccc2c(c1)OCO2 (configuration not stated),97%
20,CCSC1=NCCN1S(=O)(=O)c1ccc(F)cc1,105%
21,Cc1cc(=O)n2[nH]c(-c3sccc3-n3c(C)ccc3C)cc2n1,91%

row,SMILES,GTP binding activity (percent of control)
1,O=C(O/N=C(/c1ccccc1)c1ccncc1)c1ccccc1[N+](=O)[O-],95%
2,COCCCNC(=S)NNC(=O)C(O)(c1ccccc1)c1ccccc1,109%
3,O=C(NCc1ccncc1)NC12CC3CC(CC(C3)C1)C2,104%
4,COc1ccc(CNC(=O)COC(=O)/C=C/c2ccc(S(=O)(=O)N3CCOCC3)cc2)cc1,100%
5,COc1cc(NC(=O)COc2ccccc2Cl)ccc1NC(=O)C(C)C,98%
6,Cc1ccc(CN2CCN(Cc3ccccc3-c3ccco3)CC2CCO)o1 (configuration not stated),104%
7,O=C(Nc1ccc(Br)cn1)c1ccc([N+](=O)[O-])cc1Cl,98%
8,O=C(CS(=O)(=O)c1ccccc1)Nc1ccc(S(=O)(=O)Nc2ccccn2)cc1,107%
9,CCC(C)NC(=O)c1nn(C)c(=O)c2ccccc12 (configuration not stated),103%
10,CN(C)S(=O)(=O)c1cccc(NC(=S)NCc2ccc3c(c2)OCO3)c1,104%
11,CCC(C)(C)NC(=O)CN(Cc1cccs1)C(=O)CNS(=O)(=O)c1ccc(F)cc1,98%
12,CSc1cccc(NC(=S)N(Cc2ccccc2)Cc2ccccn2)c1,104%
13,CCOC(=O)C1(Cc2cccc(OC)c2)CCN(C(C)COC)CC1 (configuration not stated),104%
14,c1ccc2c(c1)OCCOCCOCCO2,99%
15,COc1cccc(C(O)Cc2nc3ccccc3n2C)c1OC (configuration not stated),96%
16,NC(N)=N/N=C/c1ccc(Cl)c([N+](=O)[O-])c1,103%
17,COc1c(F)c(F)c(C(=O)O)c(Nc2ccccc2C)c1F,96%
18,Cc1cccc(Oc2c([N+](=O)[O-])c(=O)n(C)c3ccccc23)c1,100%
19,CC(=O)Nc1ccc(Nc2nc3c(S(=O)(=O)c4ccc(C)c(C)c4)nnn3c3ccccc23)cc1,97%
20,CC1(C)C2CC=C(/C=N/NC(=O)C3CC3)C1C2 (configuration not stated),105%
21,COC(=O)C(=Nc1ccccc1)/C(C(=O)C(=O)N(C)c1ccccc1)=C(\O)c1ccc(Cl)cc1,96%

row,SMILES,GTP binding activity (percent of control)
1,O=C(N/N=C/c1ccc(OCC2COCCO2)cc1)c1ccc(Br)cc1 (configuration not stated),108%
2,CC(C)CNC(=O)C(=O)NCc1ccccc1,93%
3,N#Cc1c(-c2ccc(F)cc2)nc(-c2ccccc2)[nH]c1=O,93%
4,C/C(CC(=O)N1CCN(C=O)CC1)=N\NC(=O)c1ccc(Br)cc1,102%
5,Cc1ccc(N2C(=O)C(CC(=O)Nc3cccc(F)c3)N(CCc3ccncc3)C2=O)cc1 (configuration not stated),97%
6,Cc1ccc(C(=O)NCC(=O)O)s1,95%
7,CCCCCC1CCC(c2nnc(SCC(C)=O)o2)CC1 (configuration not stated),104%
8,O=C(NC(Cc1c[nH]c2ccccc12)C(=O)O)/C(=C/c1ccco1)NC(=O)c1ccccc1 (configuration not stated),98%
9,Fc1cccc(CSc2nnc3ccc(-c4ccncc4)nn23)c1,94%
10,O=C(Cc1ccccc1Cl)N1CCN(c2ccccn2)CC1,98%
11,C/C(=N\Nc1nc(N2CCOCC2)nc(N2CCOCC2)n1)c1ccc([N+](=O)[O-])cc1,96%
12,O=C(Nc1ccccc1F)c1ccccc1-c1ccccc1,74% (active)
13,O=C(C1CCCO1)N(c1ccc(F)cc1)C1C=CS(=O)(=O)C1 (configuration not stated),103%
14,CCOc1cc(/C=C2/C(=N)N3OC(C)=CC3=NC2=O)ccc1OC,93%
15,O=C(CC1C(=O)NCCN1Cc1ccc(-c2ccccc2)cc1)NCc1ccncc1 (configuration not stated),96%
16,CC(C)(C)NC(=O)COC(=O)c1cc(Cl)ccc1[N+](=O)[O-],102%
17,CCN(CC)S(=O)(=O)c1ccc(N(C)CCc2ccc(OC)c(OC)c2)nc1,96%
18,CCCN(CCC)CCCNC(=O)CNC(=O)c1nn(-c2ccc(OC)cc2)c(=O)c2ccccc12,95%
19,CC1COc2ccccc2N1S(=O)(=O)c1ccccc1 (configuration not stated),95%
20,CC1=CC=CN2C1=NC(=O)CC2(C)C(=O)N(CC(=O)NC1CCCC1)c1ccccc1C (configuration not stated),104%
